Data published in the supplement of paper PMC10849652.
About 8,800 targets were measured; listed, in parts, are those with a hit and a random draw of the rest. About 0.5% of all pairs of compound and target were hits.

Compound: Cc1cc(Nc2cc(N3CCN(C)CC3)nc(Sc3ccc(NC(=O)C4CC4)cc3)n2)n[nH]1 [tozasertib]
Assay: log2 fold change, soluble protein after heating vs DMSO (PISA); higher = thermal stabilisation; K562 lysate, 10 uM; active = over 0.2 and 3.5 SD of the protein, either way, in both replicates (recomputed)
In short: (§1)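 Thermal stability, expressed as log-two fold change relative to solvent controls, is given from duplicates. Crude K562 extract in PBS pH 7.4 with 1 mM MgCl2, at 1 mg/mL protein, was treated with 10 μM compound for 30 min and heated in aliquots for 3 min across 48°C-58°C. After pooling, adjustment to 0.5% NP-40 at 4°C and centrifugation at 21,000xg for 90 min, supernatant protein was measured by TMTpro 16plex LC-MS/MS with channel sums equalised.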

UniProt O75909, sequence (O75909 whole entry, looked up): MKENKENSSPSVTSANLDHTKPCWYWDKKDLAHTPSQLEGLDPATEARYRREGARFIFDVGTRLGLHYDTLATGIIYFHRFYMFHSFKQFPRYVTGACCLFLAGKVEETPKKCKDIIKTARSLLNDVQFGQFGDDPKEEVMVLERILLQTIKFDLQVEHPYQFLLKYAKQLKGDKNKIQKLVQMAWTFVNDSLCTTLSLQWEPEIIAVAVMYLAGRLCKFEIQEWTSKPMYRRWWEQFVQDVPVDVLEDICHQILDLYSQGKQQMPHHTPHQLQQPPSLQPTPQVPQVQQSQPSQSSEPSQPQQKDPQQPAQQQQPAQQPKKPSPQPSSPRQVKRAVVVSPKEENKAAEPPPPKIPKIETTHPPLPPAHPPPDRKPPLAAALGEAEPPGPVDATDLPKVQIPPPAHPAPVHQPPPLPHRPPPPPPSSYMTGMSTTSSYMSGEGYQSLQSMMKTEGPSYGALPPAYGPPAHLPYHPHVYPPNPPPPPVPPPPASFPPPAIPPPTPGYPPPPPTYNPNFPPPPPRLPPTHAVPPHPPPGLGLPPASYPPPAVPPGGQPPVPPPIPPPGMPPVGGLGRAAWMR
UniProt Q9HB09, sequence (Q9HB09 whole entry, looked up): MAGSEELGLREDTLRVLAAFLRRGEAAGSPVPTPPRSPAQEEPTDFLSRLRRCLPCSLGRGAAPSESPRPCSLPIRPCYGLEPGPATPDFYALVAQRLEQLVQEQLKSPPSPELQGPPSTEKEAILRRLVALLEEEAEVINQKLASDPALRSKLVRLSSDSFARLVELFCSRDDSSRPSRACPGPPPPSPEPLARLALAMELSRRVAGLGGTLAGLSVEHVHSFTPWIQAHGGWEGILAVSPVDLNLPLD
UniProt O00748, sequence (O00748 whole entry, looked up): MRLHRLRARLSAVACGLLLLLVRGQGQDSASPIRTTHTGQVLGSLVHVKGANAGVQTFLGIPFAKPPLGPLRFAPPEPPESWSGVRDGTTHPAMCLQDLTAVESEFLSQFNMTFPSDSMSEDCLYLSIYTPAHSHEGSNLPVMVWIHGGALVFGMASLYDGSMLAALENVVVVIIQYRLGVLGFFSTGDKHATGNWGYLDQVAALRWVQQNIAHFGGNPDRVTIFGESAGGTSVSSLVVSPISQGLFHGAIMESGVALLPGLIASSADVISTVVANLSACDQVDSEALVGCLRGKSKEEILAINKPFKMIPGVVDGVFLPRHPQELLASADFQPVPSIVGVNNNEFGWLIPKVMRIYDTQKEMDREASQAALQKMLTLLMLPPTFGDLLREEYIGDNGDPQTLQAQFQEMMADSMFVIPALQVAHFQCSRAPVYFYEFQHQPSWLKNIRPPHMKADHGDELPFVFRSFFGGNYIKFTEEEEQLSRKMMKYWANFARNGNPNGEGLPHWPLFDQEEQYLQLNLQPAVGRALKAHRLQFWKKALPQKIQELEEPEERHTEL
UniProt A6NDU8, sequence (A6NDU8 whole entry, looked up): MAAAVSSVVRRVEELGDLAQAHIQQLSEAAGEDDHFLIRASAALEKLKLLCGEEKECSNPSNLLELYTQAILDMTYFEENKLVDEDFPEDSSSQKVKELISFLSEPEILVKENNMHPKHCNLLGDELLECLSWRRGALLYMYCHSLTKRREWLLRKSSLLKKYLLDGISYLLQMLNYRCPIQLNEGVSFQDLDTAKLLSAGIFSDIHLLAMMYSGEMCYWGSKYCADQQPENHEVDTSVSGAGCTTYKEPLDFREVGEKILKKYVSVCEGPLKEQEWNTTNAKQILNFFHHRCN
UniProt Q99700, sequence (Q99700 whole entry, looked up): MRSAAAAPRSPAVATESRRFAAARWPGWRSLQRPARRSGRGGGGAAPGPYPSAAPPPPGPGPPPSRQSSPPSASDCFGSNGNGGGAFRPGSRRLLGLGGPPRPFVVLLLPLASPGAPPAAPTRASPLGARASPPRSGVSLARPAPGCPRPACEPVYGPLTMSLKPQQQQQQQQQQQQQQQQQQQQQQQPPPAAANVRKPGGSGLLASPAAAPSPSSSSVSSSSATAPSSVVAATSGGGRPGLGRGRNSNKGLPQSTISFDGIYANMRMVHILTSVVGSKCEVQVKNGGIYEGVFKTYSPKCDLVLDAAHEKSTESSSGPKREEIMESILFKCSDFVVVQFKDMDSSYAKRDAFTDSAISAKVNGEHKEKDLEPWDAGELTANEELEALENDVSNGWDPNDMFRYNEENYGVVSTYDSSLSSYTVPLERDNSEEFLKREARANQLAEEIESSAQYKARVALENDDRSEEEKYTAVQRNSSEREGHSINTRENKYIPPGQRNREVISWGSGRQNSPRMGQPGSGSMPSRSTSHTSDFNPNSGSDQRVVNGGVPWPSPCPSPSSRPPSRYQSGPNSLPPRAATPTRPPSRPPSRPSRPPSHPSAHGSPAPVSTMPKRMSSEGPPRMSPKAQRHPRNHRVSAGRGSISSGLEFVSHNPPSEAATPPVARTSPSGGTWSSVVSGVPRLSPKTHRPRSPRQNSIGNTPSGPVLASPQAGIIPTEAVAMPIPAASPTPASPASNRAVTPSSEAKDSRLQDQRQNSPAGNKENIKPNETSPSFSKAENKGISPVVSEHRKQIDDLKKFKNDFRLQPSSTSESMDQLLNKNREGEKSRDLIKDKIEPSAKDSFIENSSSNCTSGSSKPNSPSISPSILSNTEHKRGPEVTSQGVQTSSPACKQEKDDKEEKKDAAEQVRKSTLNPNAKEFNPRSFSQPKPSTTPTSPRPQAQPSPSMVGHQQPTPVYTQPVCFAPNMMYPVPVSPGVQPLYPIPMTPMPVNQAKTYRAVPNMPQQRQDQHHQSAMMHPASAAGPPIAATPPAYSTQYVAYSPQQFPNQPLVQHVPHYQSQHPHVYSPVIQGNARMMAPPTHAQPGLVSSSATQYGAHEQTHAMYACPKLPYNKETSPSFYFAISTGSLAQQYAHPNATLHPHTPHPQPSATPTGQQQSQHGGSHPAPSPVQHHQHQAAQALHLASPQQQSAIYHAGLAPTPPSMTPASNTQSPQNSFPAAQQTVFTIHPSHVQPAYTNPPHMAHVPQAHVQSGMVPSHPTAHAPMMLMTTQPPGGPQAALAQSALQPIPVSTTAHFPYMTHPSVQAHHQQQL
UniProt Q9NXV6, sequence (Q9NXV6 whole entry, looked up): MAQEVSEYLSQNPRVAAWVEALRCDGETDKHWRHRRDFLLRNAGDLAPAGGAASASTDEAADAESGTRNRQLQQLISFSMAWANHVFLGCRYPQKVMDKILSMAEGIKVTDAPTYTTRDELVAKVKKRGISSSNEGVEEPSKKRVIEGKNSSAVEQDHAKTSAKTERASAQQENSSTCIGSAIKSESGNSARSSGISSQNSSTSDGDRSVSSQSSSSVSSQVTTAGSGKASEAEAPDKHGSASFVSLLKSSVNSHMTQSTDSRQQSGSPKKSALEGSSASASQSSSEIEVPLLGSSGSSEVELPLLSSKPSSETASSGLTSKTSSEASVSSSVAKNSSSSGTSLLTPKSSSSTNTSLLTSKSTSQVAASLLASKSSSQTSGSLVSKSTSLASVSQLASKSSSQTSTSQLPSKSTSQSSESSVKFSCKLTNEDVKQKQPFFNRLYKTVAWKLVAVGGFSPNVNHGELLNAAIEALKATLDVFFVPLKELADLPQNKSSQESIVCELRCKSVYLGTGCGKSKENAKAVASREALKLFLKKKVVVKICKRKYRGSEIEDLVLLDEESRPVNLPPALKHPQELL
UniProt P14635, sequence (P14635 whole entry, looked up): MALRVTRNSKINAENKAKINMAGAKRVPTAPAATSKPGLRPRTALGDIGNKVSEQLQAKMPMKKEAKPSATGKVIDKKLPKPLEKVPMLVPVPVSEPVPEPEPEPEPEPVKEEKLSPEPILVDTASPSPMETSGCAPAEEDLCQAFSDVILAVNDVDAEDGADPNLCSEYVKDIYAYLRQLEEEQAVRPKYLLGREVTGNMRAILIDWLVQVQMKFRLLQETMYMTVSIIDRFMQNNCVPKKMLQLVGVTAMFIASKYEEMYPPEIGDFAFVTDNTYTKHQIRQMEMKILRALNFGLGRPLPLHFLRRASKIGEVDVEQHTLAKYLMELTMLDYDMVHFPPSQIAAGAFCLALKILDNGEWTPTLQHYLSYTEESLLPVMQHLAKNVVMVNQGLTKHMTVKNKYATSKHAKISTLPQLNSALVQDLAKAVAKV
UniProt Q8NBU5, sequence (Q8NBU5 whole entry, looked up): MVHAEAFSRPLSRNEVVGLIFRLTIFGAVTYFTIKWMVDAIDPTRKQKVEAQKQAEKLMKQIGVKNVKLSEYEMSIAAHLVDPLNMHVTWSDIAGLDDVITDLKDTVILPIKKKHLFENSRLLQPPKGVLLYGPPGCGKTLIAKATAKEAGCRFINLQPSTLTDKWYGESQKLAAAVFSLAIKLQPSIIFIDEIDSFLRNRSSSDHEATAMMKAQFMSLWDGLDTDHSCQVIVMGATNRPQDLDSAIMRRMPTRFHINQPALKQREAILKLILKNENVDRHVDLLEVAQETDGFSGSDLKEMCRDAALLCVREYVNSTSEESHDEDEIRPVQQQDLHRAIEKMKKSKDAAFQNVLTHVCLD
UniProt Q13555, sequence (Q13555 whole entry, looked up): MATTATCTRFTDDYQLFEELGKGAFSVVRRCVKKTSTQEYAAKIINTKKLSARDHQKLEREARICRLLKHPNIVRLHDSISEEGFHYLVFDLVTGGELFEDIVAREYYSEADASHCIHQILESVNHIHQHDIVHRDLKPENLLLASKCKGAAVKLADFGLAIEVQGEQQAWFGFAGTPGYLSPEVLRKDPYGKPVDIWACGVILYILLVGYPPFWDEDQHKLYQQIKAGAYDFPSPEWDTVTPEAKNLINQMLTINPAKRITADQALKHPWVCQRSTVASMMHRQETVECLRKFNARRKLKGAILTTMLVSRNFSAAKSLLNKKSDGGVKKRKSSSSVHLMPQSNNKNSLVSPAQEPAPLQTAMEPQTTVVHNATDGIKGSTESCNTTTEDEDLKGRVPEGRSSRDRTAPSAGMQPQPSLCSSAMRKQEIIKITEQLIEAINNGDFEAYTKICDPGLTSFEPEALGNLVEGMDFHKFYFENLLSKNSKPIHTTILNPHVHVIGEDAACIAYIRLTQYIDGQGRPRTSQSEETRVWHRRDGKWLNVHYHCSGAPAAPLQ

Target	log2 fold change
BLOC1S6 (UniProt Q9UL45)	-0.11 (inactive)
BAG4 (UniProt O95429)	0.011 (inactive)
CCNC (UniProt P24863)	-0.025 (inactive)
CALM2 (UniProt P0DP24)	0.025 (inactive)
CEP76 (UniProt Q8TAP6)	0.079 (inactive)
CDS2 (UniProt O95674)	0.054 (inactive)
CCAR2 (UniProt Q8N163)	0.026 (inactive)
CDKN2AIP (UniProt Q9NXV6)	-0.034 (inactive)
BRD3 (UniProt Q15059)	0.048 (inactive)
CEP120 (UniProt Q8N960)	-0.096 (inactive)
C18orf25 (UniProt Q96B23)	-0.029 (inactive)
CDAN1 (UniProt Q8IWY9)	0.068 (inactive)
ATAD1 (UniProt Q8NBU5)	0.017 (inactive)
CCT6A (UniProt P40227)	-0.012 (inactive)
C5orf51 (UniProt A6NDU8)	-0.037 (inactive)
CHCHD4 isoform 2 (UniProt Q8N4Q1)	-0.041 (inactive)
CCPG1 isoform 5 (UniProt Q9ULG6)	-0.021 (inactive)
CD63 (UniProt P08962)	0.013 (inactive)
CES2 isoform 4 (UniProt O00748)	0 (inactive)
CFDP1 (UniProt Q9UEE9)	-0.032 (inactive)

Target	log2 fold change
AURKAIP1 (UniProt Q9NWT8)	0.028 (inactive)
CCDC186 (UniProt Q7Z3E2)	0 (inactive)
ATP13A1 (UniProt Q9HD20)	0.068 (inactive)
ATXN2 (UniProt Q99700)	0.011 (inactive)
CHCHD2 (UniProt Q9Y6H1)	0.102 (inactive)
CDC40 (UniProt O60508)	-0.038 (inactive)
CCNK isoform 4 (UniProt O75909)	-0.023 (inactive)
C18orf32 (UniProt Q8TCD1)	-0.011 (inactive)
CHAF1A (UniProt Q13111)	-0.023 (inactive)
CAMK2G isoform 8 (UniProt Q13555)	-0.037 (inactive)
CBX1 (UniProt P83916)	-0.05 (inactive)
ATP5PF isoform 2 (UniProt P18859)	-0.018 (inactive)
CCNB1 (UniProt P14635)	0.005 (inactive)
BCL2L12 (UniProt Q9HB09)	-0.056 (inactive)
ATP11A (UniProt P98196)	0.009 (inactive)
CAMK1 (UniProt Q14012)	0.05 (inactive)
CAMLG (UniProt P49069)	-0.037 (inactive)
CHAC2 (UniProt Q8WUX2)	0.015 (inactive)
CANX isoform 2 (UniProt P27824)	0.015 (inactive)
BRD2 isoform 2 (UniProt P25440)	0 (inactive)

Compound: Cc1ccc(-n2nc(C(C)(C)C)cc2NC(=O)Nc2ccc(OCCN3CCOCC3)c3ccccc23)cc1 [doramapimod]
Assay: as above
In short: as §1

Target	log2 fold change
BLOC1S6 (UniProt Q9UL45)	-0.011 (inactive)
BAG4 (UniProt O95429)	-0.043 (inactive)
CCNC (UniProt P24863)	0.332 (active)
CALM2 (UniProt P0DP24)	-0.064 (inactive)
CEP76 (UniProt Q8TAP6)	0.085 (inactive)
CDS2 (UniProt O95674)	0.009 (inactive)
CCAR2 (UniProt Q8N163)	0.022 (inactive)
CDKN2AIP (UniProt Q9NXV6)	0.043 (inactive)
BRD3 (UniProt Q15059)	-0.074 (inactive)
CEP120 (UniProt Q8N960)	0.107 (inactive)
C18orf25 (UniProt Q96B23)	0.019 (inactive)
CDAN1 (UniProt Q8IWY9)	-0.021 (inactive)
ATAD1 (UniProt Q8NBU5)	0.015 (inactive)
CCT6A (UniProt P40227)	-0.013 (inactive)
C5orf51 (UniProt A6NDU8)	-0.027 (inactive)
CHCHD4 isoform 2 (UniProt Q8N4Q1)	0.047 (inactive)
CCPG1 isoform 5 (UniProt Q9ULG6)	0.036 (inactive)
CD63 (UniProt P08962)	0.077 (inactive)
CES2 isoform 4 (UniProt O00748)	0.015 (inactive)
CFDP1 (UniProt Q9UEE9)	0.041 (inactive)

Target	log2 fold change
AURKAIP1 (UniProt Q9NWT8)	-0.039 (inactive)
CCDC186 (UniProt Q7Z3E2)	-0.01 (inactive)
ATP13A1 (UniProt Q9HD20)	-0.053 (inactive)
ATXN2 (UniProt Q99700)	0.017 (inactive)
CHCHD2 (UniProt Q9Y6H1)	-0.021 (inactive)
CDC40 (UniProt O60508)	-0.005 (inactive)
CCNK isoform 4 (UniProt O75909)	0.113 (inactive)
C18orf32 (UniProt Q8TCD1)	-0.01 (inactive)
CHAF1A (UniProt Q13111)	0.026 (inactive)
CAMK2G isoform 8 (UniProt Q13555)	-0.049 (inactive)
CBX1 (UniProt P83916)	-0.034 (inactive)
ATP5PF isoform 2 (UniProt P18859)	-0.083 (inactive)
CCNB1 (UniProt P14635)	0.03 (inactive)
BCL2L12 (UniProt Q9HB09)	-0.016 (inactive)
ATP11A (UniProt P98196)	-0.07 (inactive)
CAMK1 (UniProt Q14012)	-0.006 (inactive)
CAMLG (UniProt P49069)	-0.005 (inactive)
CHAC2 (UniProt Q8WUX2)	-0.01 (inactive)
CANX isoform 2 (UniProt P27824)	0.006 (inactive)
BRD2 isoform 2 (UniProt P25440)	-0.084 (inactive)
